Assay results from the supplement of paper PMC3334620.
In all, about 33,000 sequences were measured (“E-score (-0.5 to 0.5)”: median about -0.01, highest 2% from about 0.26 on). Many of the other results were omitted from the sample, so the highest values are more common in it than they were.

What follows are sequences tested against Ste12 (UniProt P13574) (assay: PBM E-score (8-mer binding enrichment) (E-score (-0.5 to 0.5)); higher = stronger / more preferred TF binding). Settings: protein concentration: 200 nM; construct: GST-DNA-binding domain.
Sequence of UniProt P13574 (P13574 whole entry, the tested form may be a part): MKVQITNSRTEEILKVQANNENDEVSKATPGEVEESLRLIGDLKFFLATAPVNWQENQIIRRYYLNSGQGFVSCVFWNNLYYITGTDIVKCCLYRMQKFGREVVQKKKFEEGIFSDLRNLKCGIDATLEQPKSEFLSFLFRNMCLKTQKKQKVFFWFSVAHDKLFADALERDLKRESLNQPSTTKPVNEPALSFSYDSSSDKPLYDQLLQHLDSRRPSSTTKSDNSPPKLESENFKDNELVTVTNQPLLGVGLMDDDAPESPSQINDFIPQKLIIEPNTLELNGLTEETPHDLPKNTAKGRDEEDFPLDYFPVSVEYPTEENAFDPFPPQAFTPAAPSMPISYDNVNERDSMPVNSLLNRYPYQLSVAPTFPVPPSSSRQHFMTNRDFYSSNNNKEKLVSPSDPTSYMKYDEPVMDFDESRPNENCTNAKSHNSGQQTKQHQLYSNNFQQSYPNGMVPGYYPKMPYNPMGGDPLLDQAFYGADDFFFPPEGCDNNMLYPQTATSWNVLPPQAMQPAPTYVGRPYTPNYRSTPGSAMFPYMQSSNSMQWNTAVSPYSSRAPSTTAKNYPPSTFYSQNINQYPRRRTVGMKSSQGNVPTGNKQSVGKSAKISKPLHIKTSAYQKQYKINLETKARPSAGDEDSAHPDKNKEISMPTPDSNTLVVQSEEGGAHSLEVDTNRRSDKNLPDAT
Description: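 Universal 'all 10-mer' protein binding microarrays (Agilent AMADID 015681) probed with GST-tagged S. cerevisiae TFs (full-length or DBD) made by in vitro transcription/translation (PURExpress), about 100-200 nM. Bound TF was detected with fluorescent anti-GST. Each ungapped 8-mer (which stands for itself and its reverse complement) is scored by the PBM enrichment score (E-score), a modified Wilcoxon-Mann-Whitney statistic from -0.5 to +0.5, computed with the Universal PBM Analysis Suite. Scale: above 0.35 generally sequence-specific binding.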

Sequence | PBM E-score
ATTCGTAA | 0.166
ATAAATAG | 0.0906
CCGTTGCC | -0.253
AAACATAT | 0.273
GCTTGAAA | 0.198
CGCCAATA | 0.036
CGTCCTAC | -0.0953
AGCCTTAT | 0.0824
CACTTAAA | 0.287
CATGAGCG | -0.0776
CACCGCAC | -0.00376
CAAAAGAC | 0.0341
AATTTATG | 0.205
AATCCAAA | 0.14
CACCGTGC | 0.131
CCAGATCC | -0.149
TGTGGAAA | 0.286
GACTATCA | -0.0567
TGAAAGAA | 0.131
CGCTCGAA | -0.0852
AAATTCTA | 0.0535
AAAAGGAA | 0.188
GTACCTCA | -0.173
ACTTGAAA | 0.314
GATATTGC | 0.0418

Sequence | PBM E-score
AACAAATA | 0.341
CGTGATCA | -0.00817
TTAATTAA | 0.245
CTTTTTAA | 0.104
GCGTTTGA | 0.0907
ACGAATGA | 0.135
CCGGTCGC | -0.0319
ATAAATTA | 0.255
GGTTGTAA | 0.0372
AAAAGTGT | 0.0304
TATATAAA | 0.267
ATCATAAA | 0.0612
AACGTTTG | 0.0498
AGGGTCTC | -0.153
GCGCTTCC | -0.0472
CCAACGCG | -0.107
CATTCATA | 0.296
ATACAAAA | 0.209
GGACATAA | 0.0357
AGTCCACA | -0.173
TAGAAAAA | 0.0605
AATTGAAT | 0.131
CAACGCGG | -0.0344
CGATGTGA | 0.046
ACTAGAAC | -0.0111

Sequence | PBM E-score
AATTTAAC | 0.208
AGATACAA | 0.135
GATCTGCC | 0.0158
CAAGTTCG | -0.0514
ATGTTACG | -0.0262
CATGATCA | 0.0535
AAAAATTA | 0.326
CTAGGGCC | -0.187
ATTCGCGA | 0.0844
CCAATCGA | 0.067
AACGTTGG | 0.038
GTATTAAC | 0.132
CTTACAAC | 0.0334
TATTTCAA | 0.282
AGTGAAAG | 0.126
CCCCCCTC | -0.244
AAGAAAAA | 0.158
ACTACTTC | -0.0884
AAATCTAC | 0.151
CAATGTGC | -0.133
AACAAAAT | 0.11
AACAAATG | 0.176
CCTTTTCG | 0.19
GATGCAAC | -0.0126
ACTGAAAA | 0.101

Sequence | PBM E-score
AATGTTAA | 0.102
AATTTAAA | 0.269
AAACGTTT | 0.283
AATAGCAA | 0.00204
GATTCGAC | 0.12
ATCTGCCC | -0.153
ACCTGCAA | -0.0499
GGATTTAA | 0.243
CCCCGCCC | 0.347
CAGGGCGA | -0.103
ATGTTCCA | 0.18
CTCAAACA | 0.341
AAAGATAT | 0.273
GGATAAAA | 0.279
GGCTGAAA | 0.27
GTTTTAAA | 0.378
GGATACTA | 0.0524
CACTGAAC | 0.0627
AACAGAAA | 0.311
CCAGCAAG | -0.148
GACTAGGA | -0.047
AAACATCC | 0.249
GCCTGGGA | -0.23
GGGTAAAC | 0.119
ACGTCTAC | -0.118

Sequence | PBM E-score
ACCAACAG | -0.042
TAGGCCTA | -0.15
AAACATGG | 0.206
ACTGAGCA | -0.119
GACATAGA | 0.0743
AGTGTTTC | 0.332
ACATCTAA | 0.114
ACCGCGCC | -0.034
GCCTCCCC | 0.305
CAGACATA | 0.0544
AGATGTGA | 0.262
AGAAAAGA | 0.297
GAGAGAGA | -0.0897
GGTAGAAC | -0.101
ATTTAAAA | 0.314
GCTTAAAC | -0.0138
GGTCACAA | -0.022
ACTTTGAC | -0.101
ACTTTAAT | 0.263
CATAAAAG | 0.0283
ATGCCTCG | 0.00724
ATGTTTAG | 0.214
ATGCGATG | 0.00552
CTGCGCCC | -0.239
CGAATTAG | 0.095

Sequence | PBM E-score
GCGTCCAA | -0.13
GGTAACAA | 0.264
AGATAGAA | -0.0615
TATTTGCA | 0.0371
GCCCCGAC | -0.135
CGTAACAG | 0.205
CACTCAAA | 0.0429
GAACTCCC | 0.0278
CCCTGACA | -0.0188
GAGGATTA | 0.0342
AAAATACA | 0.143
CAACAGAC | -0.018
AAACATGT | 0.301
AACTGTAA | 0.328
AAGTTACG | 0.0247
ATATTGAT | 0.248
GCCCCCAA | -0.0804
AATGAAGC | -0.0558
ACAATTTA | 0.163
CAACCATC | 0.109
AAAAGTTT | 0.283
TTAGGAAA | 0.292
AAGTCACC | -0.0787
ATCACAGG | -0.0882
AAAACGAC | 0.0623

Sequence | PBM E-score
TGCTCACA | -0.148
TAGCTGGA | -0.0515
ATCGTTTG | 0.0575
ATGCGCAT | 0.0672
CACCCATA | 0.105
ACATTTAG | -0.0629
CGTGTGAC | -0.0425
GAGCTCGC | -0.0349
CAATGCGA | -0.00861
AGGTAGAG | -0.0159
ACCGCACC | 0.0603
AGCTGTTG | -0.0338
ACGTGAAC | -0.226
AGGGGCGA | 0.165
CCATCCCC | 0.0914
AAATAAAA | 0.291
ACGAAACT | 0.127
GGCCGACC | -0.123
AATCAGAA | 0.27
AAAGTGCG | 0.0163
ATTCTGAC | 0.0839
GACCAGGA | -0.183
CCGGTTTA | -0.00824
CAAATACC | 0.185
AAAAACCT | 0.263

Sequence | PBM E-score
AATACAAA | 0.265
AATTTATA | 0.274
ACGAAACG | 0.31
CCGTTTCA | 0.46
ATTTAATG | 0.272
CTGATACA | 0.28
ATAAAGAC | -0.0448
TGATAAAA | 0.266
ACGATCGA | -0.106
GAGCCAGA | -0.0414
ACCTTATG | 0.0329
AATAAACC | 0.269
ATGTTCAC | 0.0173
CCGTTTAA | 0.135
ACTCAAAA | 0.165
CGGTAAAA | 0.198
ACGTAAAG | 0.0191
CGAAAAGA | 0.242
CGTTACAG | 0.146
AATTTTGA | 0.145
ACAATTAC | 0.087
AAAATATC | 0.147
TCTTGAAA | 0.308
CTTTAAAC | 0.0682
CTTTCGGA | 0.0344

Sequence | PBM E-score
AATATATA | 0.22
GACTACTC | -0.0788
CTTAAAAG | -0.0909
AAACAGTT | 0.245
CATTTATA | 0.189
ACCAAAAT | 0.254
ATAGACTC | -0.133
ACGAAAAC | 0.25
GGGAAAAC | 0.116
AAAATTAC | 0.188
AATGCTAG | -0.181
ACTTAAAA | 0.183
AACCCACA | -0.0351
AGGTTTCC | -0.0692
ACCGGTGC | -0.0741
ACTAGGTC | -0.114
CCCGTCTA | -0.125
GAAACCAC | 0.164
CAGGGTAG | -0.114
